# PubChem BioAssay (NCI)
# About 79,000 compounds went through this panel and 15% of them were active in at least one assay; those are over-represented in the sample as a whole. Unmarked numbers belong to inactive results. Activity calls are given as the source filed them. No stated cut-off is given here; in the data, active means growth inhibition above about 70%; inactive means the rest.
# Tests used:
# [1] = NCI Yeast Anticancer Drug Screen. Data for the rad50 strain (AID 155);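 further: 0% = growth of vehicle-only cultures of the same strain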; conditions: S. cerevisiae rad50 strain growth inhibition; at 50.0 µM; stronger effect = higher value
# How it was run: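 A DNA repair-deficient yeast mutant serves as the test organism; compound-induced growth inhibition is calculated against vehicle-treated cells.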
# [2] = NCI Yeast Anticancer Drug Screen. Data for the mec2-1 strain (AID 157); conditions: S. cerevisiae mec2-1 strain, at 50.0 µM, stronger effect = higher value
# How it was run: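 Strain: mec2-1 (DNA repair/cell cycle alteration). Compound exposure, then growth measured; inhibition expressed relative to vehicle.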
# [3] = NCI Yeast Anticancer Drug Screen. Data for the sgs1 mgt1 strain (AID 161);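 further: 0% = growth of cultures given vehicle only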; conditions: S. cerevisiae sgs1 mgt1 strain, at 50.0 µM, stronger effect = higher value
# How it was run: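 Read-out: growth inhibition vs vehicle controls. Cells: mutant yeast strain deficient in DNA damage repair.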
# [4] = NCI Yeast Anticancer Drug Screen. Data for the cln2 rad14 strain (AID 165);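 further: 0% = growth equal to vehicle treated cultures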; conditions: S. cerevisiae cln2 rad14 strain, at 50.0 µM, stronger effect = higher value
# How it was run: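 Compounds are applied to the cln2 rad14 yeast strain, and growth is then compared with that of vehicle-treated cultures to give inhibition.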
# [5] = NCI Yeast Anticancer Drug Screen. Data for the bub3 strain (AID 167); conditions: S. cerevisiae bub3 mutant strain, at 50.0 µM, stronger effect = higher value
# How it was run: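 Inhibition values come from growth of compound-treated mutant yeast normalised to vehicle-treated controls.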
# [6] = NCI Yeast Anticancer Drug Screen. Data for the mlh1 rad18 strain (AID 175); conditions: S. cerevisiae mlh1 rad18 strain growth inhibition; at 50.0 µM; stronger effect = higher value
# How it was run: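 Read-out is yeast growth inhibition, calculated against vehicle-only controls. The compound was applied to a strain engineered with DNA damage repair alterations.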
Structure (SMILES),growth inhibition [1],growth inhibition [2],growth inhibition [3],growth inhibition [4] [%],growth inhibition [5],growth inhibition [6]
CCOC(CN=Cc1ccc2c(c1)Sc1ccccc1O2)OCC,73.1% (active),46.1%,88.2% (active),55.2,64.8%,89.5% (active)
c1ccc2[nH]c(-c3nc4ccccc4s3)cc2c1,-3.75%,-4.45%,0.05%,-60.1,-12%,1.25%
Clc1ccc(-c2ncc(-c3ccccc3)o2)cc1,20.8%,-13.7%,-6.75%,4.2,33.6%,-9.9%
CC1=C/C(=N\N(C)C)C(C(O)(C(F)(F)F)C(F)(F)F)C(C)(C)C1 (configuration not stated),4.75%,-19.1%,-10.4%,9.35,-14.7%,-13%
Cn1cnc([N+](=O)[O-])c1Cl,43.4%,-3.6%,-2.2%,-7.55,19.2%,-1.1%
CN(C)CCNc1nnc(NCCN(C)C)c2cc3ccccc3cc12,-0.7%,27.3%,-2.45%,10.5,-1.4%,7.45%
Cc1cc(N)c2cc(N)ccc2n1,99.6% (active),99.5% (active),99.4% (active),64.7,99.2% (active),98.2% (active)
COc1ccc2c(c1)[n+]([O-])c(/C(C)=N/NC(N)=S)c(C)[n+]2[O-],65.6%,12.2%,41.6%,11.4,61%,47.1%
CCCCC(C(=O)O)C1CCCCC1 (configuration not stated),-12.3%,17.4%,23.4%,-11.9,-12.2%,-1%
Cc1cc(=O)[nH]c(NNC(C#N)c2c(O)ccc3ccccc23)n1 (configuration not stated),23.6%,13.2%,24.2%,-2.9,1.45%,12.9%
CC(N)(CCBr)C(=O)O (configuration not stated),3.85%,5.2%,-0.05%,-4.75,-5.95%,-17.4%
CSc1nc(=O)[nH]c2c1[nH]c(=O)n2-c1ccccc1,1.2%,5.85%,-6.35%,-15.7,8.3%,-9.05%
COc1ccccc1Nc1nc2c([nH]1)c(=O)n(C)c(=O)n2C,-33.9%,-15.2%,-41.9%,-32.8,-4%,-5.85%
CC(C)(C)c1[nH]ncc1CCC(=O)Nc1ccc(Cl)cc1Cl,-0.6%,-1.95%,-5.85%,1.1,-16.1%,4.05%
Cc1ccc(-n2nc3c(c(C#N)c2=O)-c2ccccc2C3=O)cc1,-27.6%,-4.4%,-31.8%,-38.5,-2.7%,-14.3%
CSc1cc(C)n2nnnc2n1,1.25%,-11.9%,-3.2%,-27.2,-3.75%,-0.3%
Cc1ccc(/C=N/NC(N)=S)c(C)c1,8.5%,-25.4%,17.3%,-30.9,7.15%,16.6%
COc1cc(OC)c(N=Nc2c(O)n(C)c(=O)n(C)c2=O)cc1Cl,6.45%,-17.8%,14.6%,3.85,10.6%,1%
NC(CCCCN=Cc1nc(-c2ccccc2)oc1O)C(=O)O (configuration not stated),-33.6%,-52.3%,-50.6%,21.4,-27.7%,-47.5%

Structure (SMILES),growth inhibition [1],growth inhibition [2],growth inhibition [3],growth inhibition [4] [%],growth inhibition [5],growth inhibition [6]
CCCN(CCC)NC(=O)c1ccc(N=NN(C)C)cc1,0.15%,32.8%,8.4%,-5.3,39.9%,21%
COc1ccc(C(SCC(N)C(=O)O)(c2ccccc2)c2ccccc2)cc1 (configuration not stated),32.8%,-11.7%,37%,-42.4,10.8%,54.6%
COc1ccc2c(ccc[n+]2CC(=O)c2ccc(Cl)cc2)c1,-35.9%,-8.35%,-17.2%,28.4,-0.5%,-3.7%
Clc1cnnc(Cl)c1N/N=C/c1ccco1,11.6%,-0.05%,13%,-43.2,-6.7%,-7.55%
CC(C)CCOC(=O)COc1ccc(Cl)cc1Cl,6.95%,-13.7%,3.55%,19.2,18.8%,-17%
C1=C(c2ccccc2)Cc2ccccc21,13.4%,24.4%,19.9%,-14.8,15.4%,23.9%
c1ccc2sc(SCSc3nc4ccccc4s3)nc2c1,2.65%,-31.9%,-18.1%,-13.7,-1.05%,-30.9%
Cc1nnc(-c2cn(C3OC(CO)C(O)C3O)c3ncnc(N)c23)nc1C (configuration not stated),6.2%,15.9%,1%,0,-4.1%,8.9%
O=c1/c(=C/c2cccc([N+](=O)[O-])c2)sc2nc3ccccc3n12,-9.95%,-12.7%,-18.1%,-4.65,-10.1%,-12.7%
CCCCCCCCCC(=O)N/N=C/c1cccs1,0.95%,24.2%,3.9%,-12.7,35.8%,15.3%
COc1ccc(O)c(/C=N/NC(N)=S)c1,23.8%,-24.8%,-4.45%,-115,-24.8%,-11.4%
CCCCOC(=O)C(C)OC(=O)COc1ccc(Cl)cc1C (configuration not stated),5.05%,-13.7%,15.4%,-40.7,2.25%,-1.05%
COc1cccc(OC)c1OC(=O)/C=C\C(=O)Oc1c(OC)cccc1OC,29.9%,-8.65%,18.8%,-3.75,-2.05%,20.8%
CC1(C)CC(=O)c2c([nH]c(=S)c(C#N)c2-c2ccc(Br)cc2)C1,-37.3%,-13.1%,-27.4%,-11.8,-8.7%,-42.1%
Cc1cc(-c2ccc([NH2+][B-](F)(F)F)c(C)c2)ccc1[NH2+][B-](F)(F)F,-9.15%,-3.15%,-11.6%,-58.6,3.45%,-11.2%
CCOC(=O)c1c2c(nc3c1CCCC3)CCCC2,3.2%,3.45%,-1.6%,-1.05,7.4%,-24.9%
C=C1C(=O)O[C@H]2/C=C(/C)C3=CC(=O)[C@@](C)(C[C@@H](OC(=O)/C(C)=C\C)C12)O3 (some centres not stated),73.5% (active),80.8% (active),81.2% (active),64.8,77.9% (active),75.8% (active)
Nc1ccc(C(=O)Nc2cccc(OCc3nc(N)nc(N)c3-c3ccc(Cl)cc3)c2)cc1,16.6%,-6.15%,-16.2%,16.5,2.3%,13.2%
